Pf growth 48h: P. falciparum growth inhibition at 48 hours (one generation); P. falciparum luciferase growth in erythrocytes, 48 h; Potency, µM (doses to about 28.7 µM), actives largely listed as inhibitors; 310,000 tested, 5.9% active
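Luciferase-expressing parasites in RBCs, 2% Hct / 0.1% parasitemia final; RPMI 1640 + 0.5% Albumax; 37 C, 5% CO2, one generation; luminescence read-out, lower signal = inhibition.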
Pf growth 96h: inhibits malaria parasite growth, 96 h; 320,000 tested, 6.9% active; P. falciparum luciferase reporter growth, 96 h; AID 504834; Potency, µM (doses to about 28.7 µM), usual class: inhibitors
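Two-generation exposure (96 h) targets delayed-death phenotype. Reporter parasites carrying integrated firefly luciferase, in red cells at 2% hematocrit and 0.05% parasitemia final, kept at 37 C, 5% CO2; luminescence loss indicates inhibition.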
LmPK inh: inhibitors of Leishmania mexicana pyruvate kinase; Q27686; purified LmPK, Kinase-Glo ATP luminescence, 1 h; Potency, µM (highest dose often 57.5 µM), actives largely listed as inhibitors; 290,000 tested, 0.37% active
Target sequence (Q27686 whole entry, looked up): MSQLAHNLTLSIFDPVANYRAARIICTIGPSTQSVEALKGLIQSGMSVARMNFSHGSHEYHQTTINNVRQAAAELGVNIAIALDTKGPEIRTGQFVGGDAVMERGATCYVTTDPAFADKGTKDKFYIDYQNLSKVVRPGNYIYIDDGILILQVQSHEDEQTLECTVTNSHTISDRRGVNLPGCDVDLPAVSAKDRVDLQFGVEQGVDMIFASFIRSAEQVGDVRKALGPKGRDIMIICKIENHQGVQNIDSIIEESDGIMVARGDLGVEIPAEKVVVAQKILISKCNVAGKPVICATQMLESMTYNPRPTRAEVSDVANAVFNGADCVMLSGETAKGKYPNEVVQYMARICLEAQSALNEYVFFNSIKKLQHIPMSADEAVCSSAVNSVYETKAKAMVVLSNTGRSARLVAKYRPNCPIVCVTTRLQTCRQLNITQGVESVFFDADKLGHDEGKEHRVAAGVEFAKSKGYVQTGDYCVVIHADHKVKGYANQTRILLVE
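Pyruvate kinase activity monitored as ATP production (luciferase luminescence). Conditions: 0.1 nM enzyme, 0.5 mM PEP, 0.1 mM ADP, 1 h, RT; normalized against uninhibited and no-enzyme wells.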
Shiga toxin inh: Shiga toxin inhibition; AID 2315; Vero cells, Shiga toxin protein synthesis inhibition reporter; 290,000 tested, 9.2% active; inhibition, % at 38.7 µM; in the data active means inhibition mostly above about 28%, no sharp cut-off; inactive means mostly below about 43%
CHX counter: counter-screen hit for Shiga toxin inhibitors, cycloheximide; cell reporter, cycloheximide protein synthesis inhibition counterscreen; 300,000 tested, 12% active; AID 2314; max response, %; in the data active means max response mostly above about 13%, no sharp cut-off; inactive means mostly below about 14%; further: read at 38.3 µM for the half of the compounds with a filed dose
Numbers stand for hits; [ ] = another dose, or the depositor's remark. Compounds with a hit are over-represented: about 22% of the library has one in this group of screens. Unless noted, the call rests on the fitted dose curve; in most records, active means well fitted inhibition curve with a large enough effect; inconclusive means small, poorly fitted or top-dose-only effect, or another doubt; inactive means no such curve, though single readings can be large or run the other way.

Results for CCCCN(C)CCCNC(=O)CN1C(=O)COc2ccc(S(=O)(=O)N3CCOCC3)cc21 ?
Pf growth 48h: inconclusive; Pf growth 96h: inactive; LmPK inh: inactive; Shiga toxin inh: inactive; CHX counter: inactive

Results for Clc1ccc(/C=N/N2CCN(Cc3ccccc3)CC2)cc1 ?
Pf growth 48h: inactive; Pf growth 96h: inactive; LmPK inh: inactive; Shiga toxin inh: inactive; CHX counter: 17.1

How did CCn1nc2cc(C(=O)NCCc3cccs3)ccc2c1OC do in these assays?
Pf growth 48h: inactive; Pf growth 96h: inactive; LmPK inh: inactive; Shiga toxin inh: 75.2; CHX counter: 39.5

What do the screens show for `Cc1cccc(-c2nnc(SCC(=O)N3CCOCC3)o2)c1`?
Pf growth 48h: inactive; Pf growth 96h: inconclusive; LmPK inh: inactive; Shiga toxin inh: 70.5; CHX counter: 20.7

Results for CCc1noc(C)c1C(=O)NC1CC(C)(C)Cc2c1cnn2-c1ccccc1 (centres undefined) ?
Pf growth 48h: inactive; Pf growth 96h: 9.3µM; LmPK inh: inactive; Shiga toxin inh: inactive; CHX counter: inactive

Results for CCOC(=O)N/N=C/c1ccc(N2CCOCC2)s1 ?
Pf growth 48h: 2.6µM; Pf growth 96h: inactive; LmPK inh: inactive; Shiga toxin inh: inactive; CHX counter: inactive

What do the screens show for `O=Nc1c(O)n(Cc2c(Cl)cccc2Cl)c2ccccc12`?
Pf growth 48h: inconclusive; Pf growth 96h: inconclusive; LmPK inh: inactive; Shiga toxin inh: inactive; CHX counter: inactive

What do the screens show for `O=c1sc2ccccc2n1CCOc1ccccc1`?
Pf growth 96h: inactive; LmPK inh: inactive; Shiga toxin inh: 66; CHX counter: 39

How did CC#CC(=O)N1CCC(CCC(=O)N(C)Cc2ccccc2)CC1 do in these assays?
Pf growth 48h: inconclusive; Pf growth 96h: inactive; LmPK inh: inactive; Shiga toxin inh: inactive; CHX counter: inactive

What do the screens show for `Fc1cccc(CSc2nc3ncc(Cl)cc3[nH]2)c1`?
Pf growth 48h: inconclusive; Pf growth 96h: inconclusive; LmPK inh: inactive; Shiga toxin inh: inactive; CHX counter: 20

How did COc1ccccc1C(=O)Nc1ccnn1C1CCN(CCCC2CCCC2)CC1 do in these assays?
Pf growth 48h: inactive; Pf growth 96h: inactive; LmPK inh: inactive; Shiga toxin inh: inactive; CHX counter: inactive

Results for CC(=O)C1=C(C)NC(SCc2cccc3ccccc23)=C(C#N)C1c1ccco1 (centres undefined) ?
Pf growth 48h: 10µM; Pf growth 96h: 2.9µM; LmPK inh: inactive; Shiga toxin inh: inactive; CHX counter: inactive

How did COc1cc(/C=C(\C#N)c2nc(-c3cc4ccccc4oc3=O)cs2)ccc1O do in these assays?
Pf growth 48h: inactive; Pf growth 96h: inconclusive; LmPK inh: inactive; Shiga toxin inh: inactive; CHX counter: inactive

What do the screens show for `CSc1ccc(CNC(=O)C(C)n2nc(C)c3c(C)n(-c4ccccc4)nc3c2=O)cc1` (centres undefined)?
Pf growth 48h: inactive; Pf growth 96h: inactive; LmPK inh: inactive; Shiga toxin inh: inactive; CHX counter: inactive

What do the screens show for `O=C(O)/C=C\C(=O)Nc1ccccc1C#Cc1ccccc1`?
Pf growth 48h: inactive; Pf growth 96h: inactive; LmPK inh: inactive; Shiga toxin inh: active; CHX counter: 59

How did O=C1C2C3C=CC(C3)C2C(=O)N1/N=C/c1ccc(-c2ccccc2[N+](=O)[O-])o1 (centres undefined) do in these assays?
Pf growth 48h: inactive; Pf growth 96h: inactive; LmPK inh: inactive; Shiga toxin inh: 66; CHX counter: 32

Results for O=C(CC1Sc2ccccc2NC1=O)c1ccc(Br)cc1 (centres undefined) ?
Pf growth 48h: inactive; Pf growth 96h: inactive; LmPK inh: inactive; Shiga toxin inh: 58.2; CHX counter: 37.7

How did O=Nc1c(O)n(Cc2ccc(Cl)cc2)c2ccccc12 do in these assays?
Pf growth 48h: 13µM; Pf growth 96h: inconclusive; LmPK inh: inactive; Shiga toxin inh: inactive; CHX counter: inactive

Results for CCCNc1nc2ccccc2n2c(C)nnc12 ?
Pf growth 48h: inactive; Pf growth 96h: 9.3µM; LmPK inh: inactive; Shiga toxin inh: inactive; CHX counter: inactive

Results for CN(Cc1ccccc1)S(=O)(=O)c1ccc2c(c1)n(C)c(=O)n2C ?
Pf growth 48h: inactive; Pf growth 96h: inactive[5.75 µM]; LmPK inh: inactive; Shiga toxin inh: inactive; CHX counter: inactive

Results for S=c1nccc(-c2ccc(Cl)cc2)[nH]1 ?
Pf growth 48h: inactive; Pf growth 96h: inactive; LmPK inh: inactive; Shiga toxin inh: inactive; CHX counter: inactive

What do the screens show for `COc1ccc2nc(/C=N/NC(=O)[C@@H]3CCCN3C(=O)OC(C)(C)C)ccc2c1`?
Pf growth 48h: inactive; Pf growth 96h: inactive; LmPK inh: inactive; Shiga toxin inh: 76.2; CHX counter: 45.5

What do the screens show for `CC(C)(C)C1CCC(=NNC(=O)C(=O)NC2CCCCC2)CC1` (centres undefined)?
Pf growth 48h: inactive; Pf growth 96h: inactive; LmPK inh: inactive; Shiga toxin inh: inactive; CHX counter: inactive

What do the screens show for `COc1ccccc1OCC(=O)Nc1nc2c(s1)CCCC2`?
Pf growth 48h: inactive; Pf growth 96h: inactive; LmPK inh: inactive; Shiga toxin inh: 78; CHX counter: 49

What do the screens show for `CCOC(=O)/C(C#N)=C/Nc1ccccc1NS(=O)(=O)c1ccc(C)c(C)c1`?
Pf growth 48h: inconclusive; Pf growth 96h: 2.9µM; LmPK inh: inactive; Shiga toxin inh: inactive; CHX counter: inactive

Results for CC(C)(C)c1ccc(C(=O)Nc2cccc3c(=O)[nH][nH]c(=O)c23)cc1 ?
Pf growth 48h: inactive; Pf growth 96h: inconclusive; LmPK inh: inactive; Shiga toxin inh: 54.5; CHX counter: 56.1

Results for CCCCCC(=O)Nc1ccc(-c2csc(N)n2)cc1 ?
Pf growth 48h: inconclusive; Pf growth 96h: inactive; LmPK inh: inactive; Shiga toxin inh: 123; CHX counter: 57

What do the screens show for `O=C(Cn1cnc2ccccc2c1=O)c1ccccc1`?
Pf growth 48h: inactive; Pf growth 96h: inactive; LmPK inh: inactive; Shiga toxin inh: 78; CHX counter: 39

What do the screens show for `CC1(C)Cc2c(sc(NC(=O)c3ccc(Br)o3)c2C#N)CO1`?
Pf growth 48h: inactive; Pf growth 96h: inactive; LmPK inh: inactive; Shiga toxin inh: 71; CHX counter: 45

How did COc1cccc(CC2(CO)CCCN(Cc3cc(F)ccc3-n3cccn3)C2)c1 (centres undefined) do in these assays?
Pf growth 48h: 13µM; Pf growth 96h: inactive; LmPK inh: inactive; Shiga toxin inh: inactive; CHX counter: inactive

How did CCCN(CC1CCCO1)C(=O)c1cc(COc2ccc(F)cc2F)on1 (centres undefined) do in these assays?
Pf growth 48h: inactive; Pf growth 96h: 12µM; LmPK inh: inactive; Shiga toxin inh: inactive; CHX counter: inactive

How did Cc1ccc(C(=O)Nc2nnc(-c3ccco3)o2)cc1C do in these assays?
Pf growth 48h: inactive; Pf growth 96h: inconclusive; LmPK inh: inactive; Shiga toxin inh: 57; CHX counter: 22

How did C/C(=N\NC(=O)c1ccc([N+](=O)[O-])c(C)c1)c1ccccc1Cl do in these assays?
Pf growth 48h: inactive; Pf growth 96h: inactive; LmPK inh: inactive; Shiga toxin inh: 57.5; CHX counter: 28.1

How did CN(C)CCNC(=S)Nc1ccc(F)c(F)c1F do in these assays?
Pf growth 48h: inactive; Pf growth 96h: inactive; LmPK inh: inactive; Shiga toxin inh: inactive; CHX counter: inactive

From PubChem BioAssay
